Source: PubChem BioAssay (EPA / NIEHS)
Several values for one entry are separate records, joined by “and”; a condition that tells them apart may be missing. Equal entries are not always repeated. Inconclusive results are not listed. More than one record can exist for a structure, and the calls need not agree. Activity calls are given as the source filed them. How the source made its calls, unless noted: active means hit-call score of the fitted dose curve at least 0.9, where 1 is the maximum; inconclusive means response in the unintended direction; inactive means score below 0.9.

Tests used:
[1] = read-out: Signal transducer and activator of transcription 3 (Homo sapiens) (UniProt P40763); experiment: LTEA_HepaRG_STAT3: Life Technologies and Expression Analysis (LTEA) Assay for Signal transducer and activator of transcription (STAT3) using HepaRG (AID 2283529; active means hit-call score of the fitted dose curve at least 0.9, where 1 is the maximum; inactive means score below 0.9); conditions: mRNA level, 48 h; actives raise or lower the signal
How it was run: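 HepaRG, 48 h exposure, 8-pt half-log series (top 100 uM), 0.5% DMSO vehicle, duplicates. Readout: STAT3 transcript by Fluidigm qRT-PCR, housekeeping-normalized; bidirectional fit vs DMSO baseline.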

[2] = read-out: solute carrier (SLCO1B1), SLCO1B1 (gene 10599); experiment: LTEA_HepaRG_SLCO1B1: Life Technologies and Expression Analysis (LTEA) Assay for solute carrier (SLCO1B1) using HepaRG (AID 2283530; active means hit-call score of the fitted dose curve at least 0.9, where 1 is the maximum; inactive means score below 0.9); conditions: mRNA level, 48 h; actives raise or lower the signal
How it was run: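 Gain or loss of SLCO1B1 mRNA is fitted against the 0.5% DMSO vehicle in human HepaRG liver cells treated 48 h at up to 100 uM in half-log steps. Expression comes from qRT-PCR normalized to endogenous controls.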

[3] = read-out: sulfotransferase 2A1 (SULT2A1), SULT2A1 (gene 6822); experiment: LTEA_HepaRG_SULT2A1: Life Technologies and Expression Analysis (LTEA) Assay for sulfotransferase 2A1 (SULT2A1) using HepaRG (AID 2283531; active means hit-call score of the fitted dose curve at least 0.9, where 1 is the maximum; inactive means score below 0.9); conditions: mRNA level, 48 h; actives raise or lower the signal
How it was run: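 Cells were plated and cultured 48 h, switched to serum-free induction medium, then dosed in duplicate for 48 h (8 concentrations, max 100 uM). RNA was isolated and SULT2A1 expression measured by qRT-PCR; gain or loss of signal fitted relative to DMSO.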

TIMP1, TIMP1 (gene 7076) = experiment: LTEA_HepaRG_TIMP1: Life Technologies and Expression Analysis (LTEA) Assay for TIMP1 using HepaRG (AID 2283534; active means hit-call score of the fitted dose curve at least 0.9, where 1 is the maximum; inactive means score below 0.9); conditions: mRNA level, 48 h; actives raise or lower the signal
How it was run: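 We dosed human liver HepaRG cultures for 48 hours with up to 100 uM test chemical and measured TIMP1 expression by qRT-PCR. Activity in either direction is fitted relative to the 0.5% DMSO vehicle.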

[4] = read-out: Tumor necrosis factor receptor 1 (TNFRSF1A), TNFRSF1A (gene 7132); experiment: LTEA_HepaRG_TNFRSF1A: Life Technologies and Expression Analysis (LTEA) Assay for Tumor necrosis factor receptor 1 (TNFRSF1A) using HepaRG (AID 2283535; active means hit-call score of the fitted dose curve at least 0.9, where 1 is the maximum; inactive means score below 0.9); conditions: mRNA level, 48 h; actives raise or lower the signal
How it was run: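 Expression of TNFRSF1A in human HepaRG liver cells was measured by qRT-PCR 48 h after chemical dosing (maximum 100 uM). Bidirectional curve fitting used 0.5% DMSO as baseline.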

[5] = read-out: Thyroid Hormone Responsive (THRSP), THRSP (gene 7069); experiment: LTEA_HepaRG_THRSP: Life Technologies and Expression Analysis (LTEA) Assay for Thyroid Hormone Responsive (THRSP) using HepaRG (AID 2283536; active means hit-call score of the fitted dose curve at least 0.9, where 1 is the maximum; inactive means score below 0.9); conditions: mRNA level, 48 h; actives raise or lower the signal
How it was run: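 qRT-PCR read-out (Fluidigm TaqMan), housekeeping-normalized (ACTB/GAPDH/POLR2A). HepaRG, 48 h chemical exposure, 8-pt half-log series from 100 uM in 0.5% DMSO, duplicates. Bidirectional curve fit vs 0.5% DMSO baseline.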

[6] = read-out: Cellular tumor antigen p53 (Homo sapiens) (UniProt P04637); experiment: LTEA_HepaRG_TP53: Life Technologies and Expression Analysis (LTEA) Assay for Tumor Protein P53 (TP53) using HepaRG (AID 2283537; active means hit-call score of the fitted dose curve at least 0.9, where 1 is the maximum; inactive means score below 0.9); conditions: mRNA level, 48 h; actives raise or lower the signal
How it was run: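 TP53 transcript measured by qRT-PCR, normalized to three housekeeping genes, after 48 h treatment of human HepaRG cultures with chemicals from 100 uM downward in half-log steps (0.5% DMSO vehicle, serum-free induction medium). Up- or down-regulation fitted against DMSO.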

[7] = read-out: UDP glucuronosyltransferase (UGT1A1), UGT1A1 (gene 54658); experiment: LTEA_HepaRG_UGT1A1: Life Technologies and Expression Analysis (LTEA) Assay for UDP glucuronosyltransferase (UGT1A1) using HepaRG (AID 2283538; active means hit-call score of the fitted dose curve at least 0.9, where 1 is the maximum; inactive means score below 0.9); conditions: mRNA level, 48 h; actives raise or lower the signal
How it was run: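 mRNA induction or loss of UGT1A1, by TaqMan qRT-PCR, in duplicate HepaRG wells after 48 h exposure to half-log dilutions topping at 100 uM; DMSO (0.5%) served as baseline.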

[8] = read-out: UDP glucuronosyltransferase (UGT1A6), UGT1A6 (gene 54578); experiment: LTEA_HepaRG_UGT1A6: Life Technologies and Expression Analysis (LTEA) Assay for UDP glucuronosyltransferase (UGT1A6) using HepaRG (AID 2283539; active means hit-call score of the fitted dose curve at least 0.9, where 1 is the maximum; inactive means score below 0.9); conditions: mRNA level, 48 h; actives raise or lower the signal
How it was run: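 Endpoint is UGT1A6 transcript induction or loss in a human liver cell line, quantified by TaqMan qRT-PCR 48 h after dosing. Concentrations ran from 100 uM downward in half-log steps in 0.5% DMSO; activity was fitted in both directions versus vehicle.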

[9] = read-out: X-box binding protein 1 (XBP1), XBP1 (gene 7494); experiment: LTEA_HepaRG_XBP1: Life Technologies and Expression Analysis (LTEA) Assay for X-box binding protein 1 (XBP1) using HepaRG (AID 2283540; active means hit-call score of the fitted dose curve at least 0.9, where 1 is the maximum; inactive means score below 0.9); conditions: mRNA level, 48 h; actives raise or lower the signal
How it was run: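 Human HepaRG monolayers receive test chemical for 48 h across an eight-point half-log series starting at 100 uM. XBP1 mRNA gain or loss is scored against DMSO by qRT-PCR.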

[10] = ATG_XTT_Cytotoxicity: Cytotoxicity Assessment in the Attagene TRANS-FACTORIAL HepG2 Assay (AID 2283584)
How it was run: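 Transfect HepG2 with GAL4-UAS reporter units, dose compound, incubate 24 h, then measure viable cell number by XTT. Fit concentration response against DMSO baseline.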

[11] = TOX21_p53_BLA_p2_viability: Viability Assessment in the Tox21 HCT-116 p53 Agonism Beta-lactamase Assay, Phase 2 (AID 2283591);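 further: compound exposure lasted 16 h at 37 °C; actives lower the ATP signal meaning cytotoxicity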
How it was run: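 HCT116 p53-bla cells, 4000/well, dosed after 5 h plating (217-fold dilution of DMSO stocks) and incubated 16 h at 37C. Viability taken as cellular ATP by CellTiter-Glo luminescence after 30 min RT; signal loss marks cytotoxicity.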

[12] = molecular target: Cellular tumor antigen p53 (Homo sapiens) (UniProt P04637); experiment: TOX21_p53_BLA_p2_ratio: Tox21 HCT-116 p53 Agonism Beta-lactamase Assay, Ratio, Phase 2 (AID 2283592)
How it was run: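 Cleaved-to-uncleaved substrate ratio (460 vs 530 nm) measured in HCT116 cells with an inducible beta-lactamase reporter linked to p53 activity. Compounds incubated 16 h at 37C before 2 h room-temperature CCF4-AM loading.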

[13] = TOX21_p53_BLA_p3_viability: Viability Assessment in the Tox21 HCT-116 p53 Agonism Beta-lactamase Assay, Phase 3 (AID 2283593);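 further: cells exposed to compound for 16 h before reading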
How it was run: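 HCT116 cells, 4000/well, dosed 5 h after plating by pin transfer (217-fold dilution from DMSO stock) and incubated 16 h at 37C, 5% CO2. Viability read as ATP luminescence with CellTiter-Glo after 30 min at room temperature.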

[14] = molecular target: Cellular tumor antigen p53 (Homo sapiens) (UniProt P04637); experiment: TOX21_p53_BLA_p3_ratio: Tox21 HCT-116 p53 Agonism Beta-lactamase Assay, Ratio, Phase 3 (AID 2283596)
How it was run: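 Cells were seeded at 4000/well, rested 5 h at 37C, then dosed with DMSO compound solutions (217-fold dilution) for 16 h. CCF4-AM substrate was loaded for 2 h at room temperature, and the 460/530 nm emission ratio was fitted for gain of signal versus DMSO.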

[15] = TOX21_p53_BLA_p4_viability: Viability Assessment in the Tox21 HCT-116 p53 Agonism Beta-lactamase Assay, Phase 4 (AID 2283597);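 further: hits lower the luminescence signal meaning cytotoxicity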
How it was run: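 Viability is taken as cellular ATP: after 16 h compound exposure of HCT116 cells and a 2 h room-temperature CCF4-AM substrate step, CellTiter-Glo reagent is added and luminescence is measured 30 min later.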

[16] = molecular target: Cellular tumor antigen p53 (Homo sapiens) (UniProt P04637); experiment: TOX21_p53_BLA_p5_ratio: Tox21 HCT-116 p53 Agonism Beta-lactamase Assay, Ratio, Phase 5 (AID 2283599)
How it was run: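 HCT-116 p53-bla cells (4000/well) plated 5 h, dosed with compound (217-fold DMSO dilution) for 16 h at 37 C; CCF4-AM substrate 2 h at room temperature. Activity is the 460/530 nm emission ratio (405 nm excitation), fitted in gain-of-signal direction versus DMSO.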

[17] = LTEA_HepaRG_LDH_cytotoxicity: Cytotoxicity Assessment in the Life Technologies and Expression Analysis (LTEA) Assay (AID 2283563)
How it was run: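 Human HepaRG hepatic cells are treated with test chemicals for 48 h at up to 100 uM in 0.5% DMSO. Cytotoxicity is scored from medium LDH against the vehicle control.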

[18] = read-out: Transforming Growth Factor (TGFB1), TGFB1 (gene 7040); experiment: LTEA_HepaRG_TGFB1: Life Technologies and Expression Analysis (LTEA) Assay for Transforming Growth Factor (TGFB1) Transporter using HepaRG (AID 2283533; active means hit-call score of the fitted dose curve at least 0.9, where 1 is the maximum; inactive means score below 0.9); conditions: mRNA level, 48 h; actives raise or lower the signal
How it was run: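 Expression change of TGFB1 in human HepaRG cells is measured after a 48 h chemical exposure, up to 100 uM in 0.5% DMSO vehicle. Curves are fitted in both directions relative to the DMSO baseline.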

Measured: AC50

Signal transducer and activator of transcription 3 (Homo sapiens), sequence (P40763 whole entry, looked up): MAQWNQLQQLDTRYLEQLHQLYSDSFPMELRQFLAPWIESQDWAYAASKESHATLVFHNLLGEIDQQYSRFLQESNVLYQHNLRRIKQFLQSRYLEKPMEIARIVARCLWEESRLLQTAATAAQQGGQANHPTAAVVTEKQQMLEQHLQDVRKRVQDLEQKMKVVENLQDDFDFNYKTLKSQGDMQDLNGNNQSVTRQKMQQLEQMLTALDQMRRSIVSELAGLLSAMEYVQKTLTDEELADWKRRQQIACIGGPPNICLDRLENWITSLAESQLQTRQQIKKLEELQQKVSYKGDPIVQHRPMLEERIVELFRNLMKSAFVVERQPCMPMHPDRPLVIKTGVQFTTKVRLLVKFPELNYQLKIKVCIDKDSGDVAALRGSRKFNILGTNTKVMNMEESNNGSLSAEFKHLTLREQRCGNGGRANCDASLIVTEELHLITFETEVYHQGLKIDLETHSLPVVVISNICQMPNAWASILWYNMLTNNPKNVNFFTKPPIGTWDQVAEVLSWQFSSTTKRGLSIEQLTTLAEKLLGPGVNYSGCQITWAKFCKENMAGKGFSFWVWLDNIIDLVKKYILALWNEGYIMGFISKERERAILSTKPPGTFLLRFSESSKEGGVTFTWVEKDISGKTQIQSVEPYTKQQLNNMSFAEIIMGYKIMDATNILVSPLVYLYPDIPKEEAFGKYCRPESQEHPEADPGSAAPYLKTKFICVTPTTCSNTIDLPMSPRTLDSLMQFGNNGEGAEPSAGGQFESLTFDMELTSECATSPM
Cellular tumor antigen p53 (Homo sapiens), sequence (P04637 whole entry, looked up): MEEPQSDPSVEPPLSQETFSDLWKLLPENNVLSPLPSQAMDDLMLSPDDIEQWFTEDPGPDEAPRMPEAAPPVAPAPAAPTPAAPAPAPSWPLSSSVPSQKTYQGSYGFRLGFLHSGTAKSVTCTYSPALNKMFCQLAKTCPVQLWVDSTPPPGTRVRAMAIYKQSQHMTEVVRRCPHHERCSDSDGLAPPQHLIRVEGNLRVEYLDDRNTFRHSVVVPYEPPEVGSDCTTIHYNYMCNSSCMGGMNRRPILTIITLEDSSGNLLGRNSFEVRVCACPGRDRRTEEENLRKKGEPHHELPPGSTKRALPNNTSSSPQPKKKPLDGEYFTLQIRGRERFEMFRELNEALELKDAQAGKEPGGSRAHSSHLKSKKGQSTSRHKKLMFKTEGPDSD

Nc1nc(N)c2nc(CNc3ccc(C(=O)N[C@@H](CCC(=O)O)C(=O)O)cc3)cnc2n1
inactive: [1] | [2] | TIMP1, TIMP1 (gene 7076) | [4] | [5] | [6] | [7] | [8] | [9] | [10] | [11] | [12] | [14] | [15] | [16]
active: [3] 97.4 nM | [11] 11.8 nM | [12] 30.8 nM | [13] 38.1 nM | [14] 68.8 nM | [15] 49.1 nM | [16] 158 nM

Cc1cccc(C)c1O
not listed: [18]
inactive: all other assays above

COc1cc(/C=C/C(=O)CC(=O)/C=C/c2ccc(O)c(OC)c2)ccc1O
active: [11] 82.2 µM and 34.1 µM | [12] 2.06 µM and 36 µM and 6.79 µM | [13] 57.5 µM and 19.8 µM | [14] 13.6 µM and 35.3 µM and 6.9 µM | [15] 88.4 µM and 23 µM | [16] 14 µM and 39.4 µM and 7.67 µM
inactive: [10] | [11] | [13] | [15]

c1cc(-c2ccncc2)ccn1
active: [7] 50000 nM
not listed: [5] | [18]
inactive: all other assays above

C=CCc1ccc(O)c(OC)c1
not listed: [10] | [15]
inactive: all other assays above

O=c1c(O)c(-c2ccc(O)c(O)c2)oc2cc(O)cc(O)c12
active: [2] 86800 nM | [7] 322 nM | [12] 20.2 µM [middle of 4 runs] | [15] 34700 nM | [16] 44.4 µM [middle of 4 runs]
inactive: [1] | [3] | [18] | TIMP1, TIMP1 (gene 7076) | [4] | [5] | [6] | [8] | [9] | [17] | [11] | [13] | [15]

CCCCCCOCCO
active: [1] 9920 nM
not listed: [10] | [13] | [15]
inactive: all other assays above

CCCCCCCC=O
not listed: [16] | [18]
inactive: all other assays above
